From PubChem BioAssay AID743365 (National Center for Advancing Translational Sciences (NCATS), 2014)

Experiment: qHTS profiling of inhibitors of Plasmodium falciparum (DD2) proliferation (acoustic dispense)
Conditions: P. falciparum Dd2 in erythrocytes, SYBR Green DNA, 72 h; at 49.8 µM (top of the series) unless noted
Text: Plasmodium falciparum is a virulent malarial parasite that kills 1-2 million people worldwide each year. Transmitted by mosquitoes, the sporozoite form of the parasite enters the blood stream to infect hepatocytes, where they become merozoites that infect red blood cells (erythrocytes). Within erythrocytes, merozoites begin a […] cycle of growth and division, after which the parasite is released to infect new red blood cells. Gametocytes, which form within erythrocytes as well, circulate in the bloodstream and are ingested by the mosquito, thereby completing the life cycle. To profile malarial isolates for differential chemical responses and to identify inhibitors of malarial growth, an assay that measures P. falciparum growth and replication within erythrocytes was employed. This assay uses a DNA binding fluorescent dye (SYBR Green) to detect parasite DNA following cell lysis. Because mature erythrocytes lack DNA, only Plasmodium-derived DNA is detected.
The SYBR Green viability assay was adapted from a method described previously (Plouffe et al., 2008). For screening 3 ul culture medium was dispensed into 1536 well black clear bottom plates (Aurora Biotechnologies) using a Multidrop Combi (Thermo Fisher Scientific Inc.), 23 nL of compounds in DMSO were added by an acoustic dispenser (EDC Biosystems), and 5 ul of erythrocytes infected with P. falciparum (0.3% parasitemia, 2.5% hematocrit final concentration) were added. The plates were incubated at 37 C in a humidified incubator in 5% CO2 for 72 h, and 2 ul lysis buffer (20 mM Tris HCl, 10 mM EDTA, 0.16% saponin, 1.6% triton X, 10X SYBR Green I supplied as 10,000X […] by Invitrogen) was added to each well. The plates were mixed for 25 sec with gentle shaking and incubated overnight at room temperature in the dark. The following morning, fluorescence intensity at 485(14) nm excitation and 535(25) nm emission wavelengths was measured on an EnVision (Perkin Elmer) plate reader. Plate reads were normalized relative to the control inhibitor (0.29 uM artemisinin) and vehicle (DMSO) wells present on each plate and then corrected by an algorithm using vehicle-only control plates at the beginning and end of the compound plate stack.

Row | SMILES | parasite growth, lower = inhibition
1 | CC1=C(O)C(=O)C=C2C1=CC=C1[C@@]2(C)CC[C@@]2(C)[C@@H]3C[C@](C)(C(=O)O)CC[C@]3(C)CC[C@]12C | 3.33%
2 | O=c1[nH]c2ccc(Cl)cc2c(N[C@@H]2CN3CCC2CC3)c1-c1nc2ccccc2[nH]1 | 0.0567%
3 | CN1C(=O)C[C@H](C(=O)N[C@@H](Cc2cnc[nH]2)C(=O)N2CCC[C@@H]2C(N)=O)NC1=O | 82%
4 | C[C@H]1CCCC=CC2C[C@H](O)C[C@@H]2[C@H](O)C=CC(=O)O1 (some centres not stated) | -0.172%
5 | CC(C)(N)CNC(=O)CC1CCC2(CC1)OOC1(O2)C2CC3CC(C2)CC1C3 (configuration not stated) | -0.141%
6 | CC(=O)N(O)CCCP(=O)(O)O | 4.17%
7 | COC(=O)[C@@]1(OC)C[C@@H]2O[C@@]1(C)n1c3ccccc3c3c4c(c5c6ccccc6n2c5c31)C(=O)N(C)C4 | 13.1% [at 16.5 µM]
8 | CC(=O)Nc1nnc(S(N)(=O)=O)s1 | 91%
9 | CC(=Cc1csc(C)n1)[C@@H]1C[C@H]2O[C@@H]2CCC[C@H](C)[C@@H](O)[C@@H](C)C(=O)C(C)(C)[C@@H](O)CC(=O)O1 | 3%
10 | C[C@]12O[C@H](C[C@@]1(O)C(=O)O)n1c3ccccc3c3c4c(c5c6ccccc6n2c5c31)CNC4=O | 5.95% [at 4.15 µM]
11 | CC=C1C2C=C(C)CC1(N)c1ccc(=O)[nH]c1C2 (configuration not stated) | 97.1%
12 | COC1=CC(C)=C[C@@H](C)[C@@H](O)[C@@H](C)CC(C)=CC=C[C@H](OC)[C@H]([C@@H](C)[C@@H](O)[C@H](C)[C@@]2(O)C[C@@H](O)[C@H](C)[C@@H](C(C)C)O2)OC1=O | 0.538%
13 | CO[C@H]1CCC(O[C@H]2C[C@H]([C@]3(C)CC[C@]4(C[C@H](O)[C@@H](C)[C@@H]([C@@H](C)C=C(C)C(=O)[C@H](C)C[C@H](C)C(=O)O)O4)O3)O[C@]3(O[C@@H]([C@H]4O[C@@](O)(CO)[C@H](C)C[C@H]4C)C[C@H]3C)[C@H]2C)O[C@H]1C (some centres not stated) | 104%
14 | OB1OCc2cc(F)ccc21 | 88.5%
15 | CC=C(C)C(=O)N[C@@H](c1ccccc1)[C@@H](O)C(=O)O[C@H]1C[C@@]2(O)[C@@H](OC(=O)c3ccccc3)[C@@H]3[C@]4(OC(C)=O)CO[C@@H]4C[C@H](O)[C@@]3(C)C(=O)[C@H](OC(C)=O)C(=C1C)C2(C)C | 4.37%
16 | O=C(C[C@@H]1NCCC[C@@H]1O)Cn1cnc2ccccc2c1=O | -0.505%
17 | C[C@@H]1C[C@@H]([C@H](O)CC2CC(=O)NC(=O)C2)C(=O)[C@@H](C)C1 | 0.0707%
